The record followed here is PubChem BioAssay.

Activity calls are given as the source filed them.

The nature of experiment [1]: optical density shifts of acrAB sulA E. coli – strain DRC41, OD650, 48 h, E. coli filamentation inducer project, primary screen (AID 1152).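 Further: E. coli MC1000 strain DRC41 lacking acrAB efflux pump and sulA.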 The note with it: higher = more signal, called active from +8 up or from −8 down.
Experiment [2] is described as follows: probe aLefty1 binding on compound microarray – biochemical, small-molecule microarray, 635/667 nm fluorescence, primary screen (AID 1153).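 Further: score merges spot fluorescence with signal-to-noise ratio from the scanned slide images.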 The note with it: higher = more signal.
Experiment [3] is described as follows: plasmodial surface anion channel blockers, osmotic lysis – cell-based, P. falciparum Indochina, OD700, 1 h, primary screen (AID 1154). The note with it: P. falciparum Indochina infected RBC osmotic lysis, higher = more signal, called active from +8 up or from −8 down.
Experiment [4] in a line: plasmodial surface anion channel blockers, osmotic lysis – cell-based, P. falciparum Indochina, OD700, 2 h, primary screen (AID 1155).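 Further: lysis reports solute entry through the parasite surface anion channel PSAC.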 The note with it: P. falciparum Indochina infected erythrocytes, higher = more signal, called active from +8 up or from −8 down.
Experiment [5] in a line: changes in parasitized red cell lysis, either direction – P. falciparum Indochina, OD700, 3 h, PSAC antagonist project, primary screen (AID 1156). The note with it: P. falciparum-infected erythrocytes, osmotic lysis, higher = more signal, called active from +8 up or from −8 down.
Experiment [6] is described as follows: plasmodial surface anion channel blockers, osmotic lysis – cell-based, P. falciparum Indochina, OD700, 18 h, primary screen (AID 1157). The note with it: P. falciparum Indochina infected erythrocytes, osmotic lysis OD700, 18 h; higher = more signal, called active from +8 up or from −8 down.
The nature of experiment [7]: S6 kinase pathway phospho-S6 level changes – cell-based, A549, cytoblot, luminescence, serum-stimulated, primary screen (AID 1158).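 Further: serum-stimulated A549 lung adenocarcinoma cells; signal is phosphorylated S6 detected by cytoblot immunostaining with HRP secondary.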 The note with it: 5 h, higher = more signal.
Experiment [8] has as its target NADPH oxidase 2 (Homo sapiens) (UniProt P04839). In words: compounds shifting NOX2 Amplex Red fluorescence – cell-based, HEK293-NOX2, PMA-stimulated, NOX inhibitor project, primary screen (AID 1159). Further: test concentration not given here. The note with it: 45 min, higher = more signal, called active from +8 up or from −8 down.
In experiment [9] the target is NADPH oxidase 4 (Homo sapiens) (UniProt Q9NPH5). In words: compounds shifting NOX4 Amplex Red fluorescence – cell-based, HEK293-NOX4, tetracycline-induced, NOX inhibitor project, primary screen (AID 1160). The note with it: HEK293-NOX4, Amplex Red H2O2 fluorescence, 45 min; higher = more signal, called active from +8 up or from −8 down.
Sequence of NADPH oxidase 4 (Homo sapiens) (Q9NPH5 whole entry, looked up): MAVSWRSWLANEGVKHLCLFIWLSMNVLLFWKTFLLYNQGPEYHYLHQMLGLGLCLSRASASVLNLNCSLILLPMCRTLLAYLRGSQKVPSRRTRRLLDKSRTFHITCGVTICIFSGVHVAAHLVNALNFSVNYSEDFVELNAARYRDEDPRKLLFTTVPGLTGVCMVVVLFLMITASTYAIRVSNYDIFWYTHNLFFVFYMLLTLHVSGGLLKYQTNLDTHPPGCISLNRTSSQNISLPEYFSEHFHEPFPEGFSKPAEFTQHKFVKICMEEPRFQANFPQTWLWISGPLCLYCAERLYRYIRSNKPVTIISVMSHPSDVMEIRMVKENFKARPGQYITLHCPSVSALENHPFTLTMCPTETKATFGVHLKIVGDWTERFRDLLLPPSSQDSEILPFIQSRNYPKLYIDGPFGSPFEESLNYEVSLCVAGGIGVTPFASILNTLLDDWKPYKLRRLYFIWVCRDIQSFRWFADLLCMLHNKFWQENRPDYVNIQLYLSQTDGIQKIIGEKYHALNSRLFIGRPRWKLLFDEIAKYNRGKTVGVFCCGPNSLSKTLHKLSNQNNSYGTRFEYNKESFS
Experiment [10] has as its target NADPH oxidase 5 (Homo sapiens) (UniProt Q96PH1). In words: compounds shifting NOX5 Amplex Red fluorescence – cell-based, HEK293-NOX5, NOX inhibitor project, primary screen (AID 1161). The note with it: HEK293-NOX5, ionomycin, 45 min, higher = more signal.

Sequence of NADPH oxidase 2 (Homo sapiens) (P04839 whole entry, looked up): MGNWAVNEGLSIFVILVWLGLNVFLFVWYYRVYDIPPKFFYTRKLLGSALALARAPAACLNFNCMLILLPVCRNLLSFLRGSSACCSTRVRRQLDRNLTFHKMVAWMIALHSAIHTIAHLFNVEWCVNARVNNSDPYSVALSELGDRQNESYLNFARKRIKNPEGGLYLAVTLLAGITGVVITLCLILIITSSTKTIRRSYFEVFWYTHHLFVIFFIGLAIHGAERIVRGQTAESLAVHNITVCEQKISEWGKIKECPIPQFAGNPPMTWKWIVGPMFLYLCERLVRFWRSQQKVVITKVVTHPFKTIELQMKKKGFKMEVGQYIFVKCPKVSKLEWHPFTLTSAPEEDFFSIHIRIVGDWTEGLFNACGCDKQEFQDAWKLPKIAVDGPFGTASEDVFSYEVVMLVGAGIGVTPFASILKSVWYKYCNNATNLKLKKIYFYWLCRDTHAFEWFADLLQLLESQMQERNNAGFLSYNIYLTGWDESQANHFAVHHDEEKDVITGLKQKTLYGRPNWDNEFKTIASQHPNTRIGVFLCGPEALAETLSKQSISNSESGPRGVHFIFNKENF
Sequence of NADPH oxidase 5 (Homo sapiens) (Q96PH1 whole entry, looked up): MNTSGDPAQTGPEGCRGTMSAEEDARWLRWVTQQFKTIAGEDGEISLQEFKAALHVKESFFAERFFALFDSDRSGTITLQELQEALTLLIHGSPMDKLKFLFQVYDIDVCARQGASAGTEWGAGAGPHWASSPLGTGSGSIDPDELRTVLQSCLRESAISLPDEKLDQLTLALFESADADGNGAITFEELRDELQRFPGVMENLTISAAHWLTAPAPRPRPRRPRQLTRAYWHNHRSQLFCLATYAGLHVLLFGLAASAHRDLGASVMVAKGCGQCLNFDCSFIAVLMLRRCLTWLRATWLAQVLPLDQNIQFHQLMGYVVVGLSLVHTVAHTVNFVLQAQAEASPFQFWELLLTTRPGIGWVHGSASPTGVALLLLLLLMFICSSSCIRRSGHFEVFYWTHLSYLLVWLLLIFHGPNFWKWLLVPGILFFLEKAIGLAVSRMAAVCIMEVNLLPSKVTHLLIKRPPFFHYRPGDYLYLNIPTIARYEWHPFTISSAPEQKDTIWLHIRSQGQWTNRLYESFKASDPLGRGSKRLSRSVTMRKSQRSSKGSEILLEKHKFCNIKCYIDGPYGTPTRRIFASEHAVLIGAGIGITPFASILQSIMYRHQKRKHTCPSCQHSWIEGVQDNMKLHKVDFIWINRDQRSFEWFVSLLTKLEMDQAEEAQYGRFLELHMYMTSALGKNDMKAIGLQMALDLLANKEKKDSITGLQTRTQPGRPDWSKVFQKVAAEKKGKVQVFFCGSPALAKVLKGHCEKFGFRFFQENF

In the case of `CC(=O)NCCCC[C@@H]1NC(=O)[C@@H]2C[C@H](C(=O)NCCCCCC[N+](C)(C)C)[C@H](c3cccc(OCCO)c3)N2C1=O`, the z-score in experiment [1] is 0.0924 (inactive); in experiment [3], 2.99 (inactive); in experiment [4] it was 0.591 (inactive); in [5] it was -0.956 (inactive); in experiment [6], 0.325 (inactive); in experiment [7], -0.507. The z-score is 1.09 (inactive) in [8], 0.91 (inactive) in experiment [9] and 0.593 in experiment [10]. Besides, the composite z-score in experiment [2] was 0.156.
As to `O=C1OCCC=C[C@H]2OC34C=CCN(c5ccc6ccccc6c5)C(=O)[C@H]3N(CCCCCCO)C(=O)[C@@H]4C12` (stereo not given in full), the z-score is 0.901 (inactive) in experiment [1]; 0.856 (inactive) in experiment [3]; 0.712 (inactive) in experiment [4]; 0.738 (inactive) in experiment [5]; 0.426 (inactive) in experiment [6]; 1.08 in [7]. Moreover, the z-score in experiment [8] is 1.42 (inactive); in experiment [9] it was 0.441 (inactive); in experiment [10], 2.68. The same compound displayed a composite z-score in experiment [2] of -0.0536.
Consider `[N-]=[N+]=NCc1ccccc1C[C@]1(C(=O)N2CCOCC2)N=C(c2ccc(OCCCO)cc2)O[C@H]1c1ccccc1`, for which the z-score was 1.07 (inactive) in experiment [1]; 29.4 (active) in [3]; 24.2 (active) in [4]; 0.785 (inactive) in [5]; 1.5 (inactive) in [6]; 1.57 in [7]. Besides, the z-score is -1.95 (inactive) in experiment [8], -0.399 (inactive) in experiment [9] and -1.32 in experiment [10]. Moreover, the composite z-score in [2] came out at 0.208.
As for `C=CCC(OC(C)=O)[C@@H]1[C@@H](N(Cc2ccc(-c3cccc(C(F)(F)F)c3)o2)C(=O)Cc2ccc(OC)cc2)c2cc(OCCCO)ccc2N1C(=O)Cc1ccc(OC)cc1` (stereo not given in full), the z-score in [1] is 1.12 (inactive); in [3], 1.66 (inactive); in [4], -0.139 (inactive); in experiment [5], 0.777 (inactive); in experiment [6] it was -0.176 (inactive); in [7], 1.37. The z-score in experiment [8] is -2.27 (inactive); in experiment [9], -1.82 (inactive); in [10] it was -1.89. The compound also displayed a composite z-score in experiment [2] of -0.0547.
For `COC(=O)[C@@]1(Cc2ccc(F)cc2)[C@H]2c3cc(C(=O)N(C)C)n(Cc4ccccn4)c3C[C@H]2CN1C(=O)c1ccccc1`, the z-score in experiment [1] was -1.37 (inactive); in [3] it was 0.755 (inactive); in experiment [4], -0.692 (inactive); in experiment [5], 0.336 (inactive); in [6] it was -1.68 (inactive); in [7] it was 0.388. Besides, the z-score is 0.467 (inactive) in [8], 1.2 (inactive) in experiment [9] and -2.82 in experiment [10]. In experiment [2], this compound returned a composite z-score of 1.13.
For the compound `O=C(NCC(O)CO)[C@]1(CCS(=O)(=O)c2ccccc2)N=C(c2ccc(OCCCO)cc2)O[C@@H]1c1ccccc1` (stereo not given in full), the z-score was -0.374 (inactive) in [1]; 25.6 (active) in experiment [3]; 6.78 (inactive) in experiment [4]; 1.61 (inactive) in [5]; 0.987 (inactive) in [6]; -0.516 in experiment [7]. Further, the z-score in [8] is 1.4 (inactive); in experiment [9], 0.762 (inactive); in experiment [10], -0.186. The compound also gave a composite z-score in [2] of 0.0371.
In the case of `COc1ccc(C(=O)Nc2cccc(CN3C(=O)[C@@]4(O[C@@H](CCn5cc([C@H](O)c6ccccc6)nn5)[C@H]([Si](C)(C)c5ccc(OC)cc5)[C@H]4C)c4ccccc43)c2)cc1`, the z-score in experiment [1] was -0.677 (inactive); in experiment [3], 4.91 (inactive); in [4], 0.715 (inactive); in experiment [5], 0.618 (inactive); in [6], 1.04 (inactive); in experiment [7], 0.858. The z-score in experiment [8] was -0.492 (inactive); in [9] it was 0.663 (inactive); in experiment [10], 2.23. Further, the composite z-score in experiment [2] worked out at 0.379.
In the case of `C=CCN1Cc2ccccc2C[C@]2(N=C(c3ccc(OCCCO)cc3)O[C@@H]2c2ccccc2)C1=O`, the z-score in experiment [1] was 1.35 (inactive); in [3], 24.3 (active); in [4], 12.6 (active); in experiment [5] it was -0.0845 (inactive); in experiment [6], 1.93 (inactive); in experiment [7], 1.95. Further, the figures for the z-score in [8], in experiment [9] and in [10] were -2.9 (inactive), 0.272 (inactive) and -2.7, respectively. In [2], this compound had a composite z-score of 0.32.
In the case of `COc1cc(NN2C(C(O)c3ccccc3)C=CC3C(=O)N(c4ccccc4)C(=O)C32)cc(OC)c1OC` (stereo not given), the z-score is -0.26 (inactive) in experiment [1]; 1.38 (inactive) in [3]; 0.0862 (inactive) in [4]; 0.86 (inactive) in [5]; -0.325 (inactive) in experiment [6]; 0.838 in experiment [7]. Further, the z-score in experiment [8] is -3.61 (inactive); in [9], -4.63 (inactive); in experiment [10] it was -7.16. In addition, the composite z-score in [2] was found to be 0.644.
In the case of `COCCOC(=O)N1C(=O)[C@@]2(c3cc(C#CC4=CCCCC4)ccc31)[C@H](c1ccc(OCCO)cc1)N1[C@H](c3ccccc3)[C@H](c3ccccc3)OC(=O)[C@H]1[C@@H]2C(=O)Nc1nc2ccccc2s1`, the z-score in experiment [1] was 2.88 (inactive); in experiment [3] it was 2.35 (inactive); in experiment [4], 0.922 (inactive); in [5], -0.419 (inactive); in experiment [6] it was 1.83 (inactive); in [7] it was 1.24. The figures for the z-score in experiment [8], in experiment [9] and in [10] were 0.821 (inactive), 0.824 (inactive) and 1.35, respectively. For the same compound, the composite z-score in [2] amounted to 0.114.
For the compound `C=C(/C(=C/C[C@@H](OC(=O)c1ccncc1)c1ccc(CO)o1)c1cc(C(=O)OC)ccc1OC)C(C)C`, the z-score in experiment [1] was 0.694 (inactive); in [3], 6.4 (inactive); in experiment [4], 1.47 (inactive); in experiment [5], 2.63 (inactive); in [6], 0.529 (inactive); in experiment [7], 0.57. In addition, the z-score in experiment [8] is -0.0543 (inactive); in experiment [9], -0.699 (inactive); in experiment [10] it was -0.86. Besides, in experiment [2], the composite z-score worked out at 0.107.
As to `O=P(NCC1(CC2(c3ccccc3)CO2)CC1)(c1ccccc1)c1ccccc1` (stereo not given), the z-score was -0.569 (inactive) in experiment [1]; 0.0174 (inactive) in experiment [3]; -0.505 (inactive) in experiment [4]; 0.424 (inactive) in [5]; 0.297 (inactive) in experiment [6]; -0.242 in [7]. Besides, the z-score in experiment [8] was -0.024 (inactive); in [9], 0.266 (inactive); in experiment [10], -2.9. In experiment [2], this compound registered a composite z-score of 0.315.
In the case of `COCCn1c(C(=O)N(C)C)cc2c1C[C@H]1CN(C(=O)c3ccccc3)[C@@](Cc3ccc(F)cc3)(C(=O)OC)[C@@H]21`, the z-score in experiment [1] is 0.118 (inactive); in experiment [3], 0.666 (inactive); in [4] it was -0.34 (inactive); in [5] it was -0.0451 (inactive); in experiment [6], 0.397 (inactive); in experiment [7] it was -0.17. Further, the z-score in experiment [8] was 0.395 (inactive); in experiment [9], 0.211 (inactive); in experiment [10], -1.69. The composite z-score in experiment [2] was 0.211.
